Each structure is given as a SMILES string. Hit rate of the full screen: of about 190,000 compounds, about 1,300 (0.68%) were called active. The entries come from a sample that favours actives as a whole. A number with no mark means an inactive call. No stated cut-off is given here; in the data, active means inhibition above about 50%; inactive means the rest.

In this assay the target is Mannose-6-phosphate isomerase (Homo sapiens) (UniProt P34949). Briefly: MPI inhibition at elevated mannose 6-phosphate – biochemical, fluorescence intensity, high mannose 6-phosphate, primary screen (AID 1220). The note with it: recombinant PMI enzyme, coupled fluorescence intensity; at 20 µM; active compounds read high.
Mannose-6-phosphate isomerase (Homo sapiens), sequence (P34949 whole entry, looked up): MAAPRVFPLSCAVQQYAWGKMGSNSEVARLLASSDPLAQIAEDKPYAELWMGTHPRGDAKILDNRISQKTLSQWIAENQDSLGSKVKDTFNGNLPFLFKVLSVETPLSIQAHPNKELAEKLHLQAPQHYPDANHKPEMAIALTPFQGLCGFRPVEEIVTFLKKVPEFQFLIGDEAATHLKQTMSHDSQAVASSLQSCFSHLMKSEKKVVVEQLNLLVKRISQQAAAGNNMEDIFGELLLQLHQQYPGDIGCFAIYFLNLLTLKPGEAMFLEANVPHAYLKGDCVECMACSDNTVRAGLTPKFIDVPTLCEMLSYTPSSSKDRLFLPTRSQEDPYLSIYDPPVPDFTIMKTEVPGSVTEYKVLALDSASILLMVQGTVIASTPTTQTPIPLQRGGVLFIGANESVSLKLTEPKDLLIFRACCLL
Regarding `O=C(COC(=O)c1cccnc1)Nc1ccc2c(c1)OCO2`, the inhibition was 17.6%.

For `CN1CCN(c2nc(-c3ccc(Cl)s3)cs2)CC1`, the inhibition is -4.8%.

As to `CCOC(=O)Cc1csc(NC(=O)c2cc(=O)c3ccccc3o2)n1`, the inhibition was -6.1%.

Regarding `COc1cc(C2Nc3ccc4ncccc4c3C3=C2C(=O)CCC3)ccc1O` (stereo unspecified), the inhibition was 46.7%.

With `COc1ccc(C2Nc3ccccc3C(=O)N2NS(=O)(=O)c2ccc(C)cc2)cc1` (stereo unspecified), the inhibition is 5.5%.

In the case of `COc1cc(N2CCCC2)c(OC)cc1/C=C(/C#N)c1ccc(Br)cc1`, the inhibition is 13.6%.

As to `c1ccc2c(NCCCN3CCOCC3)c3ccccc3nc2c1`, the inhibition was 8.7%.

Consider `O=c1nc2s/c(=C\c3ccc(-c4ccccc4[N+](=O)[O-])o3)c(=O)n2nc1-c1ccccc1`, for which the inhibition was 50.5% (active).

Turning to `Cc1cccc(N2CCN(C(=S)Nc3ccc4nc(N5CCOCC5)cc(C)c4c3)CC2C)c1` (stereo unspecified), the inhibition is 51.9% (active).

Consider `COc1ccc(C2CC2/C(=N/OC(=O)c2cccs2)c2ccccc2)cc1` (stereo unspecified), for which the inhibition is 4.3%.

As to `CN1/C(=N\O)c2cccc3cccc1c23`, the inhibition was 42.5%.

For the compound `CCOC(=O)c1sc(NC(C)=O)c(C(=O)OCC)c1C`, the inhibition is 7.7%.

Turning to `C=CCc1cccc2cc(C(=O)NCc3cccnc3)c(=O)oc12`, the inhibition was 3.6%.

Regarding `Cc1noc(C)c1COC(=O)CNC(=O)c1cccc(F)c1`, the inhibition was -11.8%.

For the compound `CCC(C)(C)n1nnnc1CN1CCC(NC(=O)c2ccc(Br)cc2)CC1`, the inhibition is 7%.

`Cc1ccc(C2=NN(CC(=O)NCc3cccs3)C(=O)CC2)cc1`: the inhibition is 3.3%.

For `CCCc1[nH]n(-c2nc3ccccc3s2)c(=O)c1C=NCC1CCCO1` (stereo unspecified), the inhibition was 51% (active).

For `CCc1nnc(NC(=O)CSc2nnc(COc3ccc(C)cc3)n2-c2ccccc2)s1`, the inhibition was 8%.

In the case of `Cc1nn(C)cc1C1C(C#N)=C(N)N(c2cccnc2)C2=C1C(=O)CCC2` (stereo unspecified), the inhibition was 28.3%.

With `Cc1cc2c(nn1)CCC/C2=N\O`, the inhibition is 4%.

On to `N#CCC(=O)N/N=C/c1ccc(OC2CSC2)cc1`, for which the inhibition was 6.6%.

`CCN1C(=O)/C(=C\c2ccc3c(c2)OCO3)C(C(=O)OC)=C1C`: the inhibition is -6.5%.

For the compound `CN1CCN(S(=O)(=O)c2ccc3c(c2)OCCO3)CC1`, the inhibition is -4.9%.

Turning to `CCN(CC)c1ccc(/C=N/NC(=O)c2c[nH]c3ccccc23)cc1`, the inhibition is 21.6%.

For `Cc1cc(C=NCCO)c(C)n1-c1cc(Cl)ccc1Cl`, the inhibition is 1.2%.

Take `O=C1N/C(=C/c2ccc(N3CCOCC3)o2)C(=O)N1c1ccccc1`: the inhibition was 9%.

Take `Cc1nn(-c2ccccn2)c2c1-c1nc(N)ncc1CC2`: the inhibition is 40.6%.

In the case of `Cc1noc(C)c1S(=O)(=O)Nc1ccc(C(=O)NCCc2ccccc2)cc1`, the inhibition was 3.4%.

As for `O=C(N/N=C/c1ccc2c(c1)OCO2)c1sc2cccc(Cl)c2c1Cl`, the inhibition is 12.6%.

On to `CC(=O)Nc1ccc(NC(=O)Cn2c(=O)n(-c3ccc(F)cc3)c(=O)c3oc4ccccc4c32)cc1`, for which the inhibition is -9.8%.

Regarding `CC1CC(C)(C)Nc2ccc(OC(=O)c3ccco3)cc21` (stereo unspecified), the inhibition is 25.5%.

Take `CCOC(=O)c1cccc(-c2ccc(C=O)o2)c1`: the inhibition was 7.1%.

Take `COc1ccc(-n2c(C(C)(C)C)csc2=Nc2c(C)n(C)n(-c3ccccc3)c2=O)cc1`: the inhibition was 5.7%.

For `CC(=O)N1C(c2ccccc2)CC(=O)OC1c1ccc2c(c1)OCO2` (stereo unspecified), the inhibition is 9.9%.

Consider `Cc1ccc(/C=C/C(=O)N2CC(=O)Nc3ccccc32)o1`, for which the inhibition is 1.3%.

As for `COc1cccc(-c2nnc(SCC(=O)Nc3cc(C)on3)n2C)c1`, the inhibition was -5.8%.

On to `COCCCNCC1C(Oc2ccc(Cl)cc2)C(=O)N1c1ccccc1C` (stereo unspecified), for which the inhibition was -5.6%.

Regarding `CC(NC(=O)CSCc1ccccc1Br)c1ccccc1` (stereo unspecified), the inhibition was 4.4%.

With `Cc1ccc(OCCC(=O)Nc2ccc(C)c(F)c2)cc1`, the inhibition is 16.2%.

With `O=Cc1ccc2noc(-c3ccc(F)cc3)c2c1`, the inhibition was -86.8%.

Consider `COc1ccccc1CNc1nc2nc3c(c(=O)n2[nH]1)CCC3`, for which the inhibition is 4.2%.

Turning to `OCC(CO)(CO)N=Cc1cc(Br)ccc1O`, the inhibition is 27%.

As for `CCC(=O)NC(c1ccc([N+](=O)[O-])cc1)c1c(O)ccc2ccccc12` (stereo unspecified), the inhibition is 14.3%.

Turning to `COC(=O)C1=C(C)NC(C)=C(C(=O)OC)C1c1ccc(-c2cc(Cl)ccc2Cl)o1`, the inhibition is -1.9%.

With `Cc1nn(-c2ccc(Cl)cc2)c(N)c1C(O)(CSc1nccn1C)C(F)(F)F` (stereo unspecified), the inhibition is 10.3%.

For `Cc1c(CNC(=O)c2cnn3c2NC(c2ccc(Br)cc2)CC3C(F)(F)F)cnn1C` (stereo unspecified), the inhibition was 11.4%.

For `CC1Cc2cc(/C(O)=C3/C(=O)C(=O)N(CCCn4ccnc4)C3c3cccnc3)ccc2O1` (stereo unspecified), the inhibition was 3.7%.

On to `Cc1ccc(Nc2cc(C)nc3c(C)ccc([N+](=O)[O-])c23)cc1`, for which the inhibition is 10.2%.

Take `Cc1nn(-c2ccccn2)c2c1C(c1ccccn1)C1=C(CCCC1=O)N2` (stereo unspecified): the inhibition was 0.2%.

On to `CC(=O)N1C(=O)c2cccc3cccc(c23)C(=O)N1C(C)=O`, for which the inhibition was 7.9%.

On to `NC(=O)C1(N2CCCCC2)CCN(Cc2ccc(F)cc2)CC1`, for which the inhibition was 1.7%.

With `c1ccc2c(c1)CCN(C1=Nc3cccc4cccc1c34)C2`, the inhibition was 60.2% (active).

`COc1ccc(CNC(=O)CSc2nnc3c(Cl)cc(C(F)(F)F)cn23)cc1OC`: the inhibition was 12.9%.

In the case of `O=C(C1=C(c2ccccc2)C(=O)c2ccccc2C1=O)c1ccccc1`, the inhibition is 71.6% (active).

As to `N#Cc1ccsc1NC(=O)CN1CCN(c2ccccc2)CC1`, the inhibition is 7.6%.

Consider `CC1=CC(=O)C(C(C)C)=C/C1=N\OC(=O)c1cccc2nc(C)oc12`, for which the inhibition was 9.2%.

With `Cc1csc(/C(C#N)=N/O)n1`, the inhibition was 8.3%.

Turning to `O=[N+]([O-])c1ccc(Oc2ccc(F)cc2)c2ccncc12`, the inhibition was 17.6%.

For `C=CCNC(=S)NNC(=O)c1cccn(Cc2ccc(Cl)cc2Cl)c1=O`, the inhibition was -10.6%.

With `CC(/C=N/NC(=O)CSc1nc2ccccc2n1C)=C\c1ccco1`, the inhibition was 58.6% (active).

Turning to `CC1CCCC(NC(=O)CC2Nc3ccccc3NC2=O)C1C` (stereo unspecified), the inhibition was -4.1%.

Take `Cc1ccc(NC2=CC(=O)C(=O)c3ccccc32)cc1`: the inhibition is 56.2% (active).

As to `Cc1ccc(O)c(N=Cc2cc(Cc3ccccc3)cc([N+](=O)[O-])c2O)c1`, the inhibition is 63.3% (active).

Take `CC(C)c1cc(NC(=O)c2ccccc2)cc(C(C)C)c1O`: the inhibition is 8.4%.

On to `CCOC(=O)C(Cc1ccccc1)c1ccnc2nc(N)nn12` (stereo unspecified), for which the inhibition was -9.3%.

Consider `COc1ccc(OCCNc2cc(N3CCOCC3)ccc2[N+](=O)[O-])cc1`, for which the inhibition is 5.4%.

In the case of `Cc1ccc(C)c(NC(=O)c2nc(-c3ccccc3)n(-c3ccccc3)n2)c1`, the inhibition is 16.2%.

As to `Nc1cc(Cl)ccc1Oc1ccc(Cl)cc1`, the inhibition was -1.6%.

Take `CCOC(=O)c1oc2ccccc2c1NC(=O)COC`: the inhibition is -10.9%.

As for `CCOC(=O)c1c(C)oc2c1c(C(c1cccnc1)N1CCCCC1)c(O)c1ccccc12` (stereo unspecified), the inhibition was 26.9%.

In the case of `CC(C)CCNc1nc(N2CCCC2)c2c(c1C#N)CCN(C)C2`, the inhibition was 14.4%.

Source of the values: PubChem BioAssay AID1220 (Sanford-Burnham Center for Chemical Genomics, 2008).
